Compound activity deposited in PubChem BioAssay by several laboratories.
In the library only some 1.1% were active in any assay of this set; here they are far more common.
TNF necrop inh: blocks TNF-alpha induced death of Jurkat FADD-/- cells; Jurkat FADD-/- TNF necroptosis rescue, ATP luminescence, 24 h; 0 = TNF only, 100 = no-TNF cells; activation (protection from cell death), % at 10 µM; actives 0.068% (n = 220,000);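 active = activation, meaning protection from cell death, of at least 50% relative to plate controls; inactive = activation below 50%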;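 note: necroptosis triggered by 40 ng/mL TNF-alpha added together with compound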
HIF activator: HIF pathway transcriptional activation. U2OS HRE-luciferase reporter, luminescence; normalized: DMSO 0%, desferrioxamine 100%. activation, % at 7.5 µM (by protocol). actives 0.32% (n = 300,000). AID 1910;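 active = mean activation of at least 10% of the iron chelator positive control signal, with at least half of replicates also reaching 10%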
L929 necroptosis: L929 zVAD cell death inhibition | viability rescue, % at 10 µM | L929 zVAD necroptosis rescue, ATP luminescence, 24 h; with zVAD 60 µM | AID 1377 | actives 0.38% (n = 220,000);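 active = activation, scaled between plate controls, above about 75%, limit read from the data; inactive = activation under that limit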;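 note: 0% = zVAD with DMSO and 100% = DMSO alone without zVAD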
Calb FLC: affects C. albicans growth with fluconazole. C. albicans CaCi-2 (fluconazole-resistant clinical isolate) + fluconazole, Alamar Blue growth, 48 h. growth inhibition, % (no concentration beside the values). actives 0.57% (n = 300,000);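 active = growth inhibition above about 58% in most replicates, limit read from the data, passing the limit was not always enough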;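 note: all wells also contain fluconazole at 8 µg/ml as a sub-toxic cotreatment; 0% = median of DMSO wells and 100% = median of geldanamycin control wells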
* marks the source's active call; other numbers are inactive results.

For CCCCCC(=O)N(Cc1ccccc1)c1c(N)n(CCOC)c(=O)[nH]c1=O the results were HIF activator -0.2 and Calb FLC -1.0.
Screening O=C(N/N=C/c1cc(Br)c(O)c(Br)c1O)c1cccnc1 returned HIF activator 0.7.
`Cc1ccccc1CN(C)C(=O)COC(=O)CSc1ccc([N+](=O)[O-])cc1` gave HIF activator 0.8 and Calb FLC 2.5.
For Cc1cc(NC(=O)CC(C)C)c(=O)n(Cc2cccc(F)c2)c1 the results were HIF activator -0.4 and Calb FLC -13.2.
Screening Cc1ccc(CNc2ccc(CNc3ncn[nH]3)cc2)cc1 returned TNF necrop inh 4.5, HIF activator 0.6, L929 necroptosis 0.3 and Calb FLC -39.9.
For COc1ccc(/C=N\NC(=O)c2cc(O)c(O)c(O)c2)cc1CN1CCN(c2ccc(F)cc2)CC1 the results were TNF necrop inh -0.7, HIF activator 0.1, L929 necroptosis 0.3 and Calb FLC 98.6*.
For CCOC(=O)C1CCN(C(=O)c2ccc(OCC(=O)Nc3ccc(OCC)cc3)c(OC)c2)CC1 the results were HIF activator -0.1 and Calb FLC 0.0.
For CC(c1ccc(Cl)cc1)n1c(-c2ccc3ccccc3n2)n[nH]c1=S (centres undefined) the results were TNF necrop inh -3.4, HIF activator 0.0, L929 necroptosis -0.1 and Calb FLC 79.1*.
`CCOC(=O)c1cc(C)sc1NC(=O)CSc1nccn1C` gave HIF activator 0.3 and Calb FLC -2.3.
O=[N+]([O-])c1cccc(-c2cn3nc(-c4ccccc4)c(-c4ccccc4)nc3n2)c1 was read as TNF necrop inh -0.6, HIF activator -0.3, L929 necroptosis 0.3 and Calb FLC -8.4.
`COc1ccccc1C(=O)Nc1ccnn1C1CCN(Cc2ccccc2OCCO)CC1` gave HIF activator 0.8 and Calb FLC -6.3.
S=C(N/N=C/c1ccc2ncccc2c1)Nc1ccccc1 was read as TNF necrop inh -9.6, HIF activator -4.8, L929 necroptosis -0.6 and Calb FLC 87.8*.
`O=C(c1ccc(COc2ccccc2Cl)o1)N1CCN(c2ccccc2)CC1` gave TNF necrop inh 1.5, HIF activator -0.6, L929 necroptosis 1.6 and Calb FLC 8.5.
CCc1nnc(NC(=O)Cn2ccc(C(F)(F)F)n2)s1 was read as TNF necrop inh 3.6, HIF activator -0.5, L929 necroptosis -0.2 and Calb FLC 94.6*.
For CCN(CC)c1ccc(C(=O)NNC(=O)c2cccn2C)cc1 the results were HIF activator -15.8 and Calb FLC 2.3.
Screening Cc1ccc(S(=O)(=O)N2CCN(c3ccccn3)CC2)cc1 returned TNF necrop inh 0.5, HIF activator 47.8*, L929 necroptosis 0.9 and Calb FLC -15.1.
Screening CCOc1ccccc1N(CC(=O)N/N=C/c1cc(Br)ccc1OC)S(C)(=O)=O returned TNF necrop inh -2.5, HIF activator 25.8*, L929 necroptosis 0.6 and Calb FLC 4.0.
For COc1cc2ccccc2cc1C(=O)N1CCCCC1 the results were HIF activator -0.2 and Calb FLC 9.8.
For O=S(=O)(Nc1nc(-c2ccccc2)cs1)c1cc(Cl)ccc1Cl the results were HIF activator -1.6 and Calb FLC 96.0*.
O=C(N/N=C/c1cc([N+](=O)[O-])ccc1O)c1cccc2cc[nH]c12 was read as TNF necrop inh -17.1, HIF activator 27.5*, L929 necroptosis 47.6 and Calb FLC -4.2.
`CCc1nnc(NC(=O)CSc2nnc(CNc3cccc(C)c3)n2-c2ccccc2)s1` gave TNF necrop inh -2.7, HIF activator 0.7, L929 necroptosis -0.1 and Calb FLC 116.4*.
CN(C)S(=O)(=O)c1ccc(N2CCCC2)c(C(=O)N2CCN(S(=O)(=O)c3ccccc3F)CC2)c1 was read as HIF activator 0.3 and Calb FLC 12.4.
For CCCCNC(=O)CN1C(=O)COc2ccc(S(=O)(=O)N3CCCCCC3)cc21 the results were HIF activator 46.1* and Calb FLC -3.5.
O=C(c1ccc([N+](=O)[O-])cc1)N1CCSC1c1ccccc1Cl (centres undefined) was read as TNF necrop inh 50.9*, HIF activator -0.8, L929 necroptosis -0.7 and Calb FLC -5.4.
For Cn1c(=O)[nH]c(=O)c2c1nc(Br)n2Cc1cccc(Br)c1 the results were HIF activator -0.7 and Calb FLC -21.1.
`COCCN(C(=O)CSc1n[nH]c(-c2ccccc2)n1)c1c(N)n(Cc2ccccc2)c(=O)[nH]c1=O` gave HIF activator 0.0 and Calb FLC 1.3.
O=C(Cc1ccccc1)Nc1nonc1NC(=O)c1ccccc1 was read as TNF necrop inh -5.5, HIF activator 2.0, L929 necroptosis 0.0 and Calb FLC 80.6*.
For C/C(=N\NC(=O)c1nnn(-c2nonc2N)c1-c1ccccc1)c1ccccc1O the results were HIF activator 32.6* and Calb FLC 30.1.
Screening O=Nc1c(O)n(Cc2cccc(Cl)c2)c2ccccc12 returned TNF necrop inh -7.4, HIF activator -0.9, L929 necroptosis 0.2 and Calb FLC 84.1*.
For S=c1[nH]nc(-c2ccccc2)n1/N=C/c1cccs1 the results were TNF necrop inh -1.2, HIF activator 0.2, L929 necroptosis 0.3 and Calb FLC 104.7*.
Screening COc1ccccc1NC(=O)CN(C)S(=O)(=O)c1cccc2cccnc12 returned HIF activator 28.6* and Calb FLC 22.8.
O=C(N/N=C\c1cc(Br)ccc1O)c1ccc(S(=O)(=O)N2CCCCC2)cc1 was read as TNF necrop inh -6.1, HIF activator 37.4*, L929 necroptosis 7.0 and Calb FLC -16.7.
`O=C(C1COc2ccccc2O1)N1CCCC1` (centres undefined) gave TNF necrop inh 2.1, HIF activator 0.2, L929 necroptosis -0.6 and Calb FLC -11.5.
For O=C(Nc1nnc(SCc2ccc(Cl)cc2)s1)c1cnccn1 the results were TNF necrop inh 0.8, HIF activator -0.7, L929 necroptosis -0.3 and Calb FLC 79.8*.
CCCc1sc(N/N=C/c2ccccn2)nc1-c1ccc(Br)cc1 was read as TNF necrop inh -4.6, HIF activator 24.7*, L929 necroptosis 1.2 and Calb FLC -30.8.
`CCNC(=S)N/N=C1\CCCCc2ccccc21` gave TNF necrop inh 2.6, HIF activator 0.2, L929 necroptosis 67.5 and Calb FLC -24.0.
For CC(=O)O/N=C/c1c(N2CCOCC2)n(C)c2ccccc12 the results were TNF necrop inh -10.1, HIF activator 0.3, L929 necroptosis 0.3 and Calb FLC 98.5*.
`Cc1cccc(Oc2ccc(N)cc2)c1` gave TNF necrop inh -16.9, HIF activator 1.3, L929 necroptosis -0.4 and Calb FLC -54.4.
